Test results published in PubChem BioAssay (NCI).
This is part of a sample that, as a whole, favours compounds with a hit. Of some 83,000 tested, about 20% had one in any assay.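 Cells were grown in 96-well plates and exposed to the test compound at a single concentration for 48 hours; results are reported as percent growth, with values below 10 considered active.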 Unmarked numbers belong to inactive results. The source made the active and inactive calls.

Key:
Assay in all cases: NCI-60 one-dose screen, 48 h (100 = growth as untreated, 0 = no growth, -100 = all killed)
A549/ATCC NSCLC = details: 10 µM unless noted
DU-145 prostate = details: 10 µM unless noted
K-562 leukemia = details: 10 µM unless noted
RXF 393 renal = details: 10 µM unless noted
UACC-257 melanoma = details: 10 µM unless noted
HT29 colon = details: 10 µM unless noted
SNB-75 CNS = details: 10 µM unless noted
PC-3 prostate = details: 10 µM unless noted
SK-MEL-5 melanoma = details: 10 µM unless noted
UACC-62 melanoma = details: 10 µM unless noted
SK-MEL-2 melanoma = details: 10 µM unless noted
ACHN renal = details: 10 µM unless noted
A498 renal = details: 10 µM unless noted
HL-60(TB) leukemia = details: 10 µM unless noted
MOLT-4 leukemia = details: 10 µM
OVCAR-8 ovarian = details: 10 µM unless noted
OVCAR-5 ovarian = details: 10 µM unless noted
HS 578T breast = details: 10 µM unless noted
NCI/ADR-RES ovarian = details: 10 µM unless noted
T-47D breast = details: 10 µM unless noted

| Compound | growth (A549/ATCC NSCLC) | growth (DU-145 prostate) | growth (K-562 leukemia) | growth (RXF 393 renal) | growth (UACC-257 melanoma) | growth (HT29 colon) | growth (SNB-75 CNS) | growth (PC-3 prostate) | growth (SK-MEL-5 melanoma) | growth (UACC-62 melanoma) | growth (SK-MEL-2 melanoma) | growth (ACHN renal) | growth (A498 renal) | growth (HL-60(TB) leukemia) | growth (MOLT-4 leukemia) | growth (OVCAR-8 ovarian) | growth (OVCAR-5 ovarian) | growth (HS 578T breast) | growth (NCI/ADR-RES ovarian) | growth (T-47D breast) |
| --- | --- | --- | --- | --- | --- | --- | --- | --- | --- | --- | --- | --- | --- | --- | --- | --- | --- | --- | --- | --- |
| COC(=O)C(=[N+]=[N-])C(=O)OC | 99.3% | 112% | 95.5% | 102% | 96.4% | 101% | 80.6% | 92.3% | 104% | 95.3% | 91.2% | 94% | 100% | 100% | 105% | 101% | 107% | 121% | 108% | 109% |
| ClCCN(CCCl)c1ccc(/C=C\c2ccnc3ccccc23)cc1 | 71% | 90.6% | 60.9% | 99% | 47.1% |  | 84.6% | 55.5% | 71.2% | 59.2% |  | 76% | 68.2% | 46.8% | 69.8% | 79.8% | 119% | 89.9% | 80.4% | 63.1% |
| COc1ccc(C(=O)c2ccc([As]=O)cc2)cc1 (stereo unspecified) | -71.8% (active) |  | 0.914% (active) | -99.6% (active) | -95.7% (active) | -68.9% (active) | -97% (active) | -86.3% (active) | -99.5% (active) | -82.1% (active) | -94% (active) | -91.8% (active) | -100% (active) | -47.4% (active) | -24.5% (active) | -84.2% (active) | -84.2% (active) | -1.54% (active) | -5.33% (active) | -77.6% (active) |
| O=C(CC1(O)C(=O)Nc2ccc(F)cc21)c1ccc(C(=O)NCC2CCC3(CC2)OOC2(CCCCC2)OO3)cc1 (stereo unspecified) | -66.5% (active) | 3.83% (active) | 14.9% | 59.4% | 70.4% |  | 69.8% | 44.2% |  | 73.4% |  | -25.2% (active) | 65% | -64.2% (active) | 22.5% | 19.7% | 87.3% | 73.8% | 80% | 29.6% |
| C[C@@H]1CC[C@@H]2[C@@H]1[C@H](OC(=O)/C=C/C1CCCCC1)[C@]1(C3CCCCC3)C[C@@H](OC(=O)CO)[C@@]2(C)O1 | 60.6% | 82.1% | 44.1% | 13.3% | 61.7% | 31.4% | 76.9% | 31.1% | 84.8% | 69.5% | 73.7% | 14.9% | -83.3% (active) | 8.36% (active) |  | 23% | 101% | -28.1% (active) | 12.2% |  |
| CO[C@@H]([CH2][Hg][S]C#N)[C@@H]([CH2][Hg][S]C#N)OC | 102% | 99.2% | 46.5% | 57.8% | 86.8% | 79.4% | 84.5% | 78.8% | 107% | 88.9% | 106% |  | 118% | 62.9% | 101% | 107% | 107% | 98.6% | 93.7% | 116% |
| O=C(C(=O)N1CCCC1)c1cn(CCCCCn2cc(C(=O)C(=O)N3CCCC3)c3ccccc32)c2ccccc12 | 85.2% | 100% | 68.8% | 108% | 102% |  | 74.9% | 65.9% | 75.9% | 65.3% | 114% | 87.8% | 94.1% | 109% |  | 90.8% | 106% | 94.4% | 84.4% | 91.3% |
| Nc1cccc2c1Oc1ccccc1O2 | 97% | 120% | 96.4% | 145% | 102% | 119% | 133% | 84.9% | 86% | 88.1% | 98% | 99.2% | 118% | 107% | 103% | 104% | 98.3% | 112% | 113% | 115% |
| O1[As]2O[As]3O[As]1O[As](O2)O3 | 37.8% |  |  | -47.6% (active) | -22.1% (active) | -21.1% (active) | -0.103% (active) | 10.7% | -91.5% (active) | -53.3% (active) | -34.8% (active) | 28% | 2.98% (active) | 1.06% (active) | 10.7% | 4.6% (active) | 18.7% |  | 13.8% | 22.9% |
| COc1cc(N(CCCl)CCCl)ccc1C=Nc1ccccc1C(=O)O | 92.6% | 104% | 95% | 102% | 91% | 98.2% | 85.8% | 90.3% | 97.4% | 96.4% | 113% | 97% | 66.3% | 94.8% | 97.2% | 92.9% | 108% | 81.5% | 102% | 97.6% |
| CCOC(=O)/C(C#N)=C/c1ccc(N(CCCl)CCCl)cc1 | 85.2% | 98.8% | 98.6% | 93.3% | 103% | 92.5% | 73.3% | 69.7% | 97.9% | 66.5% | 99.2% | 72.8% | 95.5% | 85.2% | 84.7% | 71.6% | 106% | 103% | 94.8% | 80.6% |
| CCOC(=O)/C=C(\C)Nc1ccc(N/C(C)=C/C(=O)OCC)c2c1Oc1ccccc1O2 | 106% | 110% | 81.7% | 0.357% (active) | 109% | 112% | 103% | 103% | 79.9% | 92.3% | 100% | 104% | 102% | 63.4% | 75.5% | 96.7% | 106% | 87.3% | 99.5% | 103% |
| CCC1CN1P(=O)(OCCOC)N1CC1CC (stereo unspecified) | 101% | 110% | 109% | 110% | 96.7% | 104% | 92.9% | 98.2% | 109% | 103% | 126% | 103% | 119% | 119% | 108% | 105% | 103% | 114% | 115% | 104% |
| CCN(CC)CCOc1c(C(C)C)cccc1C(C)C | 89.5% |  | 111% | 112% | 94.8% | 95.4% | 84.8% | 101% | 101% | 99.5% | 96.9% | 97.4% | 82.1% | 107% | 102% | 100% | 90.6% | 110% | 101% | 85.1% |
| O=C(O)c1[nH]c(=O)[nH]c(=O)c1F | 90.1% | 96.6% | 107% | 103% | 103% | 106% | 99% | 95.6% |  | 79.6% | 110% | 77% | 82.5% | 117% | 49.7% | 81.7% | 104% | 123% | 95% | 104% |
| O=C(CCCN1CCC2(CC1)C(=O)NCN2c1ccc(F)cc1)c1ccc(F)cc1 |  | 122% | 113% | 102% | 104% | 111% | 92.4% | 101% | 104% | 90.5% | 84.9% | 108% | 106% | 100% | 103% | 97.8% | 91.3% | 133% | 97.9% | 102% |
| N#C[Se]CCCNS(=O)(=O)C1CC2C=CC1C2 (stereo unspecified) | -34.1% (active) | -68% (active) | 5.87% (active) | -90% (active) | -55.3% (active) | 1.16% (active) |  | -19.2% (active) | -70.8% (active) | -54.1% (active) | -24.4% (active) | -67% (active) |  | -41.1% (active) | 5.9% (active) | -27.1% (active) | 4.98% (active) | -25.9% (active) | -3.8% (active) | 30.6% |
